The campaign covered roughly 5,500 compounds. About 2,000 (36%) were called active. Another 18% or so got no clear call; they are omitted. No stated cut-off is given here; in the data, active means normalized growth mostly below about 0.91 (no sharp cut-off); inconclusive means no clear call, values can overlap the other calls; inactive means mostly above about 0.92. The list shows a part of the results.
Assay: chemical genetic growth profiling, strain panel (AID 1159580);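 further: tested at 20 µM; growth read once vehicle control cultures reached saturation at 30 °C; 1 = growth at the plate median or of vehicle wells; lower values mean less growth of the strain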
Conditions: S. cerevisiae deletion strains, growth OD
[1] = locus YAL013W, strain DEP1, hits give low values
[2] = locus YAL040C, strain CLN3, hits give low values
[3] = locus YCL061C, strain MRC1 (second series), hits give low values
[4] = locus YDR150W, strain NUM1, hits give low values
[5] = locus YDR363W, strain ESC2, hits give low values
[6] = locus YER002W, strain NOP16, hits give low values
[7] = locus YJR075W, strain HOC1, hits give low values
[8] = locus YMR307W, strain GAS1, hits give low values
[9] = locus YNL175C, strain NOP13, hits give low values
[10] = locus YNL197C, strain WHI3, hits give low values
[11] = locus YNL224C, strain SQS1, hits give low values
[12] = locus YOR083W, strain WHI5 (second series), hits give low values

Measured: normalized growth

C[C@]12CCC(=O)C=C1CC[C@@H]1[C@@H]2CC[C@@]2(C)[C@H]1CC[C@]2(O)C(=O)CO
inactive: [1] 1.02 | [2] 1 | [3] 0.994 | [4] 0.994 | [5] 0.948 | [6] 0.98 | [7] 1 | [8] 1.01 | locus YNL153C, strain GIM3, hits give low values 0.938 | [9] 0.969 | [10] 0.975 | [11] 0.992 | [12] 0.966 | locus YPL241C, strain CIN2, hits give low values 1

CC(=O)[C@@]1(O)CC[C@H]2[C@@H]3CCC4=CC(=O)CC[C@]4(C)[C@H]3CC[C@@]21C
inactive: [1] 0.961 | [2] 0.947 | [3] 0.985 | [4] 1 | [5] 0.996 | [6] 0.967 | locus YGR078C, strain PAC10, hits give low values 0.975 | locus YGR229C, strain SMI1, hits give low values 1.01 | [7] 0.984 | [8] 0.979 | [9] 0.97 | [10] 0.966 | [11] 0.957 | [12] 1.03

Reference: PubChem BioAssay AID1159580 (chemical genetic matrix, 2015)
